# Screening results: PubChem, National Center for Advancing Translational Sciences (NCATS)
# FMDV antiviral – antivirals against foot and mouth disease virus | FMDV antiviral cell-based qHTS | Potency, µM (titrated, usually from 57.9 µM), for inactives: at the highest dose activity change, negative = inhibition, usual class: inhibitors | actives 1.2% (n = 410,000) | AID 1159524; calls by dose curve; tested in HEK293T cells; note: read-out not given here; potency is the fitted concentration of half-maximal effect; nearly all actives have a fitted effect of over 45% in size
# HCMV inh – human cytomegalovirus inhibition; HFF cells, HCMV-luciferase reporter, 72 h; stronger effect = lower value; AID 1259415; activity change, negative = inhibition, % at 57.5 µM; actives 4.5% (n = 410,000); in the data active = activity change below about -60%; inconclusive = no clear call, values can overlap the other calls; inactive = above about -39%
#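 Two-dose cell screen: HFF monolayers treated with compounds and infected with luciferase-expressing HCMV at 1 PFU/cell, 72 h at 37C, then lysed for luciferase measurement.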
# Marburg entry inh – inhibitors of Marburg virus binding or cell entry. Marburg virus pseudotyped entry inhibition, cell reporter. Potency, µM (doses to about 37.8 µM), inactives show at the top dose activity change, negative = inhibition, most hits filed as inhibitors. actives 1.8% (n = 300,000). AID 540276; calls by dose curve; tested in HEK293 cells; note: potency is the fitted concentration of half-maximal effect
# VACV Venus inh – inhibitors of vaccinia virus (Venus reporter); Vaccinia virus Venus reporter expression, fluorescence; Potency, µM (top dose mostly 36.5 µM), without a hit: at the highest dose activity change, negative = inhibition, usual class: inhibitors; actives 0.46% (n = 330,000); calls by dose curve; tested in A549 cells; note: potency is the fitted concentration of half-maximal effect; nearly all actives have a fitted effect of over 30% in size
# LASV entry inh – Lassa virus entry inhibition; Lassa virus pseudotype entry inhibition, cell reporter; Potency, µM (doses to about 37.9 µM), without a hit: at the top dose activity change, negative = inhibition, hits mostly inhibitors; actives 1.2% (n = 300,000); AID 540256; calls by dose curve; tested in HEK293 cells; note: potency is the fitted concentration of half-maximal effect; nearly all actives have a fitted effect of over 50% in size
# Vaccinia mCherry – inhibitors of vaccinia virus infection (mCherry reporter signal); AID 720579; Potency, µM (titrated, usually from 36.5 µM), inactives show top-dose activity change, negative = inhibition, most hits filed as inhibitors; Vaccinia virus mCherry reporter infection, fluorescence; actives 0.63% (n = 310,000); calls by dose curve; tested in A549 cells; note: potency is the fitted concentration of half-maximal effect; nearly all actives have a fitted effect of over 35% in size
# * hit, by the source's call; i = inactive; ? = inconclusive; . = no result given; ! = not active in a repeat; [ ] = dose if it differs, or a comment. Rows were chosen to be rich in hits. Some 6.5% of all compounds tested hit in one or more screens of this group. % is set by controls: 0 for no effect and ±100 for the full control effect.
SMILES,FMDV antiviral,HCMV inh,Marburg entry inh,VACV Venus inh,LASV entry inh,Vaccinia mCherry
Fc1cccc(CN2CCc3nc(Nc4ccc5c(c4)OCCO5)ncc3C2)c1F,2%,0,.,-10%,0%[46.1 µM],-16%
O=C(N[C@@H]1CC[C@@H](CCn2cc(-c3ccccc3)nn2)O[C@@H]1CO)c1cnccn1,-14%,-70*,.,-5%,.,3%
O=C(CCN1C(=O)c2ccccc2S1(=O)=O)Nc1ccc(Cl)cc1,15%,-78*,25%[46.1 µM],-24%,-21%[46.1 µM],-15%
O=Nc1ccccn1,.,26,.,.,.,.
CCOc1ccc(C2C(C(=O)Nc3ccccc3)=C(C)Nc3nc(-c4ccccc4)nn32)cc1OC (stereo unspecified),11%,-20,-5%[46.1 µM],-12%,-19%[46.1 µM],-18%
CN=C1S/C(=C\c2ccc(N3CCOCC3)cc2C)C(=O)N1C,-13%,54,6%,0%,2%,-14%
Cc1cc2c(NCc3ccccc3)ncnc2s1,?,-76*,?,-17%,9%[46.1 µM],-12%
Cc1ccc(NC(=O)Cn2c(=O)n(CCCS(=O)(=O)C3CCCCC3)c(=O)c3ccccc32)cc1F,-18%,-16,14%[46.1 µM],9%,-1%[46.1 µM],-4%
C[n+]1ccc(/C=C/c2ccc3ccccc3c2)cc1,-2%,.,.,?,.,?
COc1ccccc1-c1c(C(F)(F)F)oc2cc(OC(=O)c3ccccc3[N+](=O)[O-])ccc2c1=O,?,-23,?,.,-28%,.
COc1ccc(S(=O)(=O)N2CCOCC2)cc1NC(=O)CN1CCC(Cc2ccccc2)CC1,-16%,-66*,?,?,10µM*,?
Cc1nn(-c2ccccc2)c(Cl)c1C(=O)N1CCN(c2ncnc3c2cnn3-c2ccccc2)CC1,6.3µM*,-105*,13µM*,?,13µM*,.
Cc1nc2c(o1)C(=O)c1ccccc1C2=Nc1ccccc1,18µM*,-100*,?,2.8µM*,11µM*,2.5µM*
Cc1ccc(Cc2c(C)nc3nc(SCC(=O)NCCCN4CCOCC4)nn3c2C)cc1,-10%,-15,8.9µM*,9%,-7%[46.1 µM],i
CNc1ccccc1C(=O)OC(C)C(=O)Nc1ccc(Cl)cn1 (stereo unspecified),-7%,-98*,1%,10µM*,10%,?
CCCS(=O)(=O)N1CC(=O)N(c2cc(C)cc(C)c2)C(C)(C(=O)NC2CCCCCC2)C1 (stereo unspecified),12%,0,.,-8%,29%[46.1 µM],-13%
COc1ccc(N/C=C\C(=O)c2ccc3c(c2)OCO3)cc1OC,46%,?,26%,-15%,1%,i
COc1ccccc1NC(=O)c1cnc(SCC(=O)N2CCOCC2)n(C)c1=O,0%,38,.,0%,5%[46.1 µM],-7%
COc1cccc(NC(=O)CN(C)C(=O)c2cccc(S(=O)(=O)N3CCN(c4ccc(F)cc4)CC3)c2)c1,?,?,?,?,?,-20%
O=C(Nc1cccnc1)c1ccccc1O,41%,24,7%,.,9%,.
O=C(NCCCN1CCOCC1)C(=O)N/N=C/c1c2ccccc2cc2ccccc12,-16%,-93*,?,?,?,?
COc1ccc(OC)c(N(CC(=O)Nc2cccnc2)S(=O)(=O)c2ccc(OC)c(OC)c2)c1,-22%,-35,2.8µM*!,-8%,-1%,.
Cc1ccc(-n2ncc(C(=O)NCCCN3CCN(c4cccc(Cl)c4)CC3)c2-n2cccc2)cc1,?,-16,.,-30%,10%[46.1 µM],-27%
COc1ccccc1OCCC(=O)O,-9%,-91*,1%[46.1 µM],10%,25%[46.1 µM],i
O=C(COc1ccc(Cl)cc1Cl)NNC(=S)Nc1ccc(F)cc1,-6%,-103*,-9%,.,-9%,.
SMILES,FMDV antiviral,HCMV inh,Marburg entry inh,VACV Venus inh,LASV entry inh,Vaccinia mCherry
Clc1ccc(CNC2CCCC2)c(Cl)c1,.,?,-13%,-8%,-14%,-8%
CCOC(=O)c1sc2nc(-c3ccco3)c3c(c2c1N)CC(C)(C)OC3,?,-24,14%,13µM*,-17%,10µM*
Cc1c(Cl)cccc1NC(=O)CC(c1cccs1)N1Cc2ccccc2C1=O (stereo unspecified),-1%,-15,.,0%,-1%[46.1 µM],-2%
CCOc1ccc(-n2c(C)c(C(=O)OC)c3cc(O)ccc32)cc1,-11%,-39,-20%[46.1 µM],2%,2%,?
Cc1ccc(CNC(=O)c2ccc(NC3=NC4CS(=O)(=O)CC4S3)cc2)cc1 (stereo unspecified),-6%,-68*,.,-8%,.,i
CCCNC(=O)c1ccc2c(c1)N=C(CCC)c1ccccc1S2,-15%,-86*,?,?,-17%[46.1 µM],?
CC(C)c1ccc(/C=C/C(=O)Nc2nncs2)cc1,-50%,?,?,-22%,8.9µM*,2%
O=[N+]([O-])c1ccc2nc(N3CCCC3)sc2c1,30%,62,.,.,.,.
CCN1C(=O)[C@@H]2[C@H]3[C@H](O)[C@H](O)CC(=NOC[C@H]4O[C@H](c5ccccc5)C=C[C@H]4Oc4ccc(OC)cc4)[C@@H]3CC[C@H]2C1=O,.,.,-28%[14.2 µM],.,.,.
COc1ccc(NC(=O)c2cc3c(=O)n(Cc4ccco4)ccc3nc2C)cc1,-7%,-22,.,-10%,?,-5%
Nc1nonc1-n1nnc(C(=O)N/N=C/c2cc(Br)cs2)c1-c1ccccc1,-22%,-69*,5.6µM*,-21%,-19%[46.1 µM],-28%
Cc1noc(C)c1CSc1nc2[nH]ncc2c(=O)n1-c1ccccc1,17%,22,?,?,4µM*,?
Cc1ccc(C)c(NC(=O)C(=O)NCCc2csc(-c3cccc(F)c3)n2)c1,7%,-2,.,-8%,17%[46.1 µM],-21%
Cc1ccccc1Cn1cc(S(=O)(=O)c2ccc(F)cc2)c(=O)c2cc3c(cc21)OCO3,-2%,13,4%[46.1 µM],1%,1%[46.1 µM],0%
COc1ccc2c(c1)[C@@]1(OCCC=C[C@@H]1C)C(=O)N2CC=C(C)CCC=C(C)C,.,.,-10%[14.2 µM],.,.,.
CCc1ccc(/C=C2\SC(=S)N(CCC(=O)N3CCN(C)CC3)C2=O)cc1,22%,-36,.,10µM*,.,?
O=C(CSc1ccccc1)NCC1(N2CCOCC2)CCCCC1,0%,-77*,-29%,-4%,1%,-18%
CCCNCc1cc(OC)c(OCc2ccccc2)cc1Br,3%,-24,11µM*,-22%,-18%[46.1 µM],-3%
CC(C)c1cccc(NC(=O)COC(=O)c2ccccc2OCc2cccc(Br)c2)c1,.,.,.,-14%,.,-16%
O=C(c1ccccc1)c1nc[nH]c1C(=O)Nc1ccccc1,4%,-65*,-26%,-13%,?,.
CC(OC(=O)c1ccc2ccccc2c1)C(=O)N(C)Cc1ccccc1 (stereo unspecified),-21%,-13,.,.,.,.
